ALOX12 inh: inhibitors of human 12S-lipoxygenase ALOX12; P18054; purified 12hLO, xylenol orange hydroperoxide absorbance; Potency, µM (series often up to 108 µM), for inactives: top-dose activity change, negative = inhibition, actives largely listed as inhibitors; 580,000 tested, 1.1% active; also: potency is read from the fitted curve at half-maximal effect; % is scaled to controls: 0 for no effect and ±100 for the full control effect
Target sequence (P18054 whole entry, looked up): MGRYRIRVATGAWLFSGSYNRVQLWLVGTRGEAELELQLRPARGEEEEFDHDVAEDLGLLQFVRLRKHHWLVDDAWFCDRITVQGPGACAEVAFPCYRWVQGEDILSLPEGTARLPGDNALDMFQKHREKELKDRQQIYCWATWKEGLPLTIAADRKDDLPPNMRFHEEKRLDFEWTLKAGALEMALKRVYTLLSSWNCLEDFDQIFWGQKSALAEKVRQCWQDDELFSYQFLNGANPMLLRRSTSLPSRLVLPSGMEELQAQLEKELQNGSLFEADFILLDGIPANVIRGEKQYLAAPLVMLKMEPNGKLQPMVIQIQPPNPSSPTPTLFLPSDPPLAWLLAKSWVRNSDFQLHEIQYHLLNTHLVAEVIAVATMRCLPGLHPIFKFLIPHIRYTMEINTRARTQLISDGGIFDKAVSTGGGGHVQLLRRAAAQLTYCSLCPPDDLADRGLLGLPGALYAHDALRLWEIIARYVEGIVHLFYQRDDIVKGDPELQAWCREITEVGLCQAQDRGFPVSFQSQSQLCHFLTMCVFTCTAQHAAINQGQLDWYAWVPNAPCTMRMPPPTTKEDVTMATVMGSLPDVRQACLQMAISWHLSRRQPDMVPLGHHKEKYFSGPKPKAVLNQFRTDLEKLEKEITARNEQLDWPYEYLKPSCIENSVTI
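Hydroperoxide product was detected by ferrous iron/xylenol orange as the 573 to 405 nm absorbance ratio. Arachidonic acid at 40 uM (final) was turned over for 30 min at room temperature by 150 nM human 12hLO, pH 7.0 Hepes buffer, after 15 min compound preincubation.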
Vif-APOBEC3F blk: blocks the Vif interaction with APOBEC3F; HeLa A3F-eYFP + Vif (tagged APOBEC3F with the HIV-1 protein that degrades it), YFP fluorescence increase; Potency, µM (series often up to 46.1 µM), without a hit: at the highest dose activity, negative = active; 390,000 tested, 0.2% active; also: potency is read from the fitted curve at half-maximal effect; % of control where 0% means no effect; nearly all actives have a fitted effect of over 65% in size
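HeLa cells stably expressing Vif plus C-terminally eYFP-tagged A3F were seeded, incubated overnight at 37 deg C, dosed with compound, incubated overnight again at 37 deg C. Yellow fluorescence (Ex 488/Em 500-530) reported blocked Vif-mediated A3F-eYFP degradation.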
TRPML1 blocker: blocks the human TRPML1 channel. activity change, negative = inhibition, % (test concentration not listed). TRPML1-inducible cells, Ca2+ dye fluorescence, FDSS; stronger effect = lower value; inhibition of EC80 agonist-evoked calcium signal. Q9GZU1. 390,000 tested, 0.02% active; in the data active = activity change below about -50%; inconclusive = between about -30% and that limit;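 also: stimulus is agonist 54-4 at its EC80 concentration; % is scaled to controls: 0 for no effect and ±100 for the full control effect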
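TRPML1-DL cells, Tet-induced overnight (~16 h, 37 °C) at 1,500 cells/well, were loaded with Ca8 no-wash dye plus quencher for 45-90 min at room temperature. Compounds were pinned during FDSS kinetic reading; agonist 54-4 at EC80 (4 uM final) then added.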
GRP78 ERSR act: induces the endoplasmic reticulum stress response in human glioma cells; U87-MG GRP78 promoter luciferase reporter, 16 h; Potency, µM, for inactives: at the highest dose activation, hits mostly activators; 420,000 tested, 0.02% active; AID 602332; also: potency is read from the fitted curve at half-maximal effect; series mostly up to about 76 µM; % of control where 0% means no effect; nearly all actives have a fitted effect of over 35% in size
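Stably transfected U87-MG glioma cells carrying a GRP78-based luciferase sensor; 16 h compound incubation. Luminescence end-point read 10 min after Bright-Glo addition at room temperature.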
TRPML1 agonist: agonists of human TRPML1 channel. Q9GZU1. TRPML1-expressing cells, Ca2+ dye fluorescence, FDSS. activation, % (no concentration beside the values). 410,000 tested, 0.12% active. AID 624414; in the data active = activation above about 50%; inconclusive = mostly about 30% to 49%; also: 0% is about no effect
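Agonist activity was taken from a 110 s kinetic Ca2+ dye read on the FDSS after pinning compounds onto TRPML1-DL cells. The cells were seeded at 1,500/well with Tet inducer, incubated about 16 h, then dye-loaded at room temperature.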
Vif-APOBEC3G blk: blocks the Vif interaction with human APOBEC3G | Q9HC16 | HeLa A3G-eYFP + Vif (tagged APOBEC3G with the HIV-1 protein that degrades it), YFP fluorescence, overnight | Potency, µM (top dose mostly 46.1 µM), inactives show at the top dose activity, negative = active, actives largely listed as inhibitors | 410,000 tested, 0.076% active | AID 602310; also: potency is read from the fitted curve at half-maximal effect; % is scaled to controls: 0 for no effect and ±100 for the full control effect; nearly all actives have a fitted effect of over 60% in size
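HeLa cells stably expressing Vif and C-terminally eYFP-tagged A3G, seeded overnight at 37 deg C, then exposed to compound by pintool overnight at 37 deg C. Rise in yellow fluorescence (Ex 488/Em 500-530, Acumen) marks blocked Vif-driven A3G degradation.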
Active calls of the source: *; u = inconclusive; x = no result shown. Most compounds without a hit are left out; they make up all but 1.3% or so of the library. Unless noted, calls follow the shape of the dose curve; as a rule, active = well fitted curve in the direction sought with a large enough effect; inconclusive = small, poorly fitted or top-dose-only effect, or another doubt; inactive = no such curve, though single readings can be large; an effect the other way counts as inactive or inconclusive.

SMILES	ALOX12 inh	Vif-APOBEC3F blk	TRPML1 blocker	GRP78 ERSR act	TRPML1 agonist	Vif-APOBEC3G blk
Cc1ccc(SCCN2CCN(C)CC2)cc1	40µM*	6%	44	-1%	1	3%
Cc1ccc(NC(=O)c2ncoc2-c2ccc(C)o2)c(Cl)c1	-1%	x	x	x	x	x
COc1ccc(-n2c(SCC(=O)Nc3ccc(Br)cc3)nc(O)cc2=O)cc1	2.2µM*	-2%	-3	-2%	0	-1%
CCCC(=O)Nc1nn2c(-c3ccccc3)nnc2s1	-9%	x	x	x	x	x
OCC1(Cc2ccc(Cl)cc2)CCN(CCCc2ccccc2)CC1	3.2µM*	0%	4	-6%	1	5%
Cc1cccc(/C=C(\C#N)c2nc3ccccc3c(=O)[nH]2)c1	-15%	2%	11	-5%	1	3%
O=C(NCCc1ccccn1)c1ccc(I)cc1	-41%	x	x	x	x	x
C/C(=C\C(=O)c1ccc(C)o1)Nc1ccc(C(=O)O)cc1C	25µM*	0%	-22	-4%	0	2%
COc1ccc(-c2cc(C(=O)NNC(=S)NC(=O)c3c(-c4ccccc4)noc3C)[nH]n2)cc1	11µM*	-5%	4	3%	1	1%
COc1cc(N=Nc2ccc(Br)cc2)cc(C=O)c1O	3.2µM*	2%	14	-3%	2	4%
CCc1ccc(Nc2n[n+](-c3ccccc3)c(-c3cc(OC)c(OC)cc3Br)s2)cc1	40µM*	2%	7	0%	-1	2%
COc1cc(/C=C2/C(=O)NN(c3cccc(C)c3)C2=O)ccc1OC(=O)c1ccco1	35µM*	0%	-9	7%	1	-17%
COc1ccccc1CNCc1ccc(C)cc1	1µM*	1%	-4	-1%	-1	2%
CCOC(=O)c1nc(NCc2ccc(CC)cc2)c2ccccc2n1	-9%	x	x	x	x	x
OCc1cccc(Nc2ncnc3ccsc23)c1	-2%	x	x	x	x	x
COc1ccc(/C=C2/C(=O)N(c3nc4ccccc4s3)N=C2CSc2ccc(Cl)cc2)cc1	5µM*	2%	-1	2%	0	-6%
CN(Cc1ccc(N2CCCCC2)cc1)C(=O)CCC[C@H]1NC[C@@H]2C[C@H]1CN(Cc1ccccc1)C2	7.9µM*	x	x	x	x	x
Oc1ccc(Br)cc1/C=N/NC(=S)NCCc1ccccc1	u	0%	18	-12%	5	-5%
CC(=O)NNC(=S)Nc1ccc(Br)cc1Cl	10%	x	x	x	x	x
CN(CC(=O)Nc1ccc(F)cc1)C(=O)c1cccc(S(=O)(=O)NCC2CCCO2)c1 (stereo not drawn)	2%	x	x	x	x	x
NCCCS(N)(=O)=O	12%	x	x	x	x	x
O=C(NCC(c1ccco1)N1CCc2ccccc2C1)c1ccc(Br)cc1 (stereo not drawn)	11µM*	-5%	-8	-3%	0	1%
COc1ccc(C(=O)NCc2coc(-c3cccs3)n2)c(O)c1	38%	x	x	x	x	x
CNC(=S)N/N=C/c1cn(CCOc2ccccc2OC)c2ccccc12	u	0%	-24	-3%	1	-3%
O=c1[nH]c(NCc2ccco2)nnc1Cc1ccccc1Cl	3%	x	-3	-5%	2	13µM*
N#C/C(=C/c1ccccc1)C(=O)Nc1ccc(N2CCOCC2)cc1	2.5µM*	x	x	x	x	x
COC(=O)C1=C(C)NC(=O)NC1c1ccc(-c2ccc(Cl)cc2)o1 (stereo not drawn)	-25%	-3%	32	1%	3	-6%
CC1(C)CC(=O)C(C(C2=C(O)CC(C)(C)CC2=O)c2ccc(Br)s2)C(=O)C1 (stereo not drawn)	16µM*	-13%	-6	-14%	2	-19%

Bioassay records from PubChem.
